From PubChem BioAssay
Hits are enriched below; roughly 1.4% of the tested compounds scored in any of these assays.
MEX-5 binding: C. elegans MEX-5 TCR-2 RNA binding activity. MEX-5/FITC-TCR2 RNA binding, fluorescence polarization; hits give low values. Q9XUB2. activity score (negative = inhibition of binding), % at 10 µM. 300,000 compounds, 0.38% hits. AID 1832;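 active = inhibition past about -25% in most replicates, and total fluorescence under double the plate's negative control median, limit read from the data; inconclusive = replicates evenly split on the limit, or fluorescence at least double controls; inactive = too little inhibition in most replicates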
Target sequence (Q9XUB2 whole entry, looked up): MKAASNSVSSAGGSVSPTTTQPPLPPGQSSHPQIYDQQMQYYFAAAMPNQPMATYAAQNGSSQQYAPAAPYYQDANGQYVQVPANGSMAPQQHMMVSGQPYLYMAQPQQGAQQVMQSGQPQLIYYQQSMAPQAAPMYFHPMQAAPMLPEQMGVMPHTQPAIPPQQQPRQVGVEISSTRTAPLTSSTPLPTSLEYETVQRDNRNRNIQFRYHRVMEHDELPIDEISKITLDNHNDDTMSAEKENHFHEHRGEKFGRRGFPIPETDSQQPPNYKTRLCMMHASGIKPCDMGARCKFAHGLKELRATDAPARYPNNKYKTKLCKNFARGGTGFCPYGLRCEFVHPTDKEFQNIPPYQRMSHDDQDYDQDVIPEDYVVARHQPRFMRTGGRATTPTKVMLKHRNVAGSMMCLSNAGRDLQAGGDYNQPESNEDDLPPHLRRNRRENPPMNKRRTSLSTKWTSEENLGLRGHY
GLD-1 TGE inh: GLD-1-TGE RNA interaction inhibition (C. elegans) | inhibition, % at 5.96 µM | 320,000 compounds, 0.44% hits | purified GLD-1 + fluorescein TGE RNA, fluorescence polarization | AID 2280 | Q17339;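 active = percent inhibition above a per-plate cutoff, the plate mean of test compounds plus 3 SD, cut at about 30% in these data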
BCLXL inh: blocks human Bcl-xL binding to Bim BH3 peptide | GST-Bcl-xL / FITC-Bim BH3 peptide fluorescence polarization | inhibition, % at 10.9 µM | 320,000 compounds, 0.7% hits | AID 2129;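 active = inhibition above the mean of all tested compounds plus 3 SD, cutoff set per campaign, cut at about 30% in these data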;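 note: inhibitors lower millipolarization by displacing the labeled peptide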
eLon inh: inhibitors of E. coli Lon protease | P0A9M0 | purified E. coli Lon protease, fluorescence polarization | inhibition, % at 7.94 µM | 360,000 compounds, 0.42% hits | AID 602123; in the data active = inhibition above about 13%, passing the limit was not always enough
MCL1-BIM inh: inhibitors of human MCL1 binding to BIM-BH3 peptide. Q07820. GST-MCL1 / FITC-Bim-BH3 fluorescence polarization. inhibition, % at 10.9 µM. 320,000 compounds, 0.68% hits. AID 2057;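 active = inhibition above the mean inhibition of all tested compounds plus 3 SD, set per campaign, cut at about 40% in these data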;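 note: higher means more loss of mP so more displacement of Bim peptide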
Each line names hits and unclear results; the compound was inactive in the other large screens.

COc1ccc(NC(=O)c2cc(-c3cc(F)ccc3OC(C)C)n[nH]2)cc1OC	none (no result: MEX-5 binding, GLD-1 TGE inh, BCLXL inh, MCL1-BIM inh)
O=C(CSc1n[nH]c(=O)[nH]c1=O)Nc1ccc2c(c1)C(=O)c1ccccc1C2=O	BCLXL inh 34, MCL1-BIM inh 40
Cc1cc(O)c2c(c1)C(=O)[C@@]13Oc4c5c(c(O)c6c(O)cc(C)cc46)C(=O)C[C@H](O)[C@H]5[C@@H]1[C@@H](O)CC(=O)C3=C2O	eLon inh 20 (no result: MEX-5 binding, GLD-1 TGE inh, BCLXL inh, MCL1-BIM inh)
O=C(Cc1ccccc1)NCC(=O)N1CCN(c2ccc(F)cc2)CC1	none (no result: MEX-5 binding, GLD-1 TGE inh, BCLXL inh, MCL1-BIM inh)
O=C1COc2ccccc2C(c2nc3ccccc3[nH]2)N1Cc1ccccc1 (stereo unspecified)	none (no result: MEX-5 binding, GLD-1 TGE inh, BCLXL inh, MCL1-BIM inh)
CCCCNc1c(N)n(CCC)c(=O)[nH]c1=O	none
COc1ccc(C2NC(=O)N(C)C3=C2C(=O)CC(C)(C)C3)cc1OC (stereo unspecified)	none
COc1ccc(NC(=O)c2nc3nccc(C)n3n2)cn1	BCLXL inh 34
O=C(c1ccccc1)c1ccc2nc(-c3ccco3)c(-c3ccco3)nc2c1	BCLXL inh 32
CCN1CCc2c(C#N)c(N3CCOCC3)nc(NCCO)c2C1	BCLXL inh 44
COc1ccccc1Cc1c(-c2ccco2)nc2c3ccccc3ccn12	none (no result: MEX-5 binding, GLD-1 TGE inh, BCLXL inh, MCL1-BIM inh)
CCCCNC(=O)C[C@@H]1C[C@@]2(C(=O)OC)CCCCC=C2N(Cc2cccc3ccccc23)C1=O	none (no result: MEX-5 binding, GLD-1 TGE inh, BCLXL inh, MCL1-BIM inh)
Cc1ccc(S(=O)(=O)N/N=C/c2cc(Br)c(C)o2)cc1	eLon inh 17
O=C(CN1C(=O)c2ccccc2S1(=O)=O)Nc1ncc(Cl)cc1Cl	GLD-1 TGE inh 57 (no result: MEX-5 binding, BCLXL inh, MCL1-BIM inh)
Cc1cc2nc(NC(=O)C3(C)CCCN(C(C)C)C3)[nH]c2cc1C (stereo unspecified)	none (no result: MEX-5 binding, GLD-1 TGE inh, BCLXL inh, MCL1-BIM inh)
CCN(CCCCN1C(=O)c2ccccc2C1=O)c1ccc2c(c1)C(=O)N(C)C2=O	BCLXL inh 38, MCL1-BIM inh 49
COc1ccc([C@@H]2C[C@H]3[C@@H](CN2S(=O)(=O)c2ccccc2)C(=O)C[C@@H](c2cccc(Cl)c2)N3S(=O)(=O)c2ccc(C)cc2)cc1	none (no result: MEX-5 binding, GLD-1 TGE inh, BCLXL inh, MCL1-BIM inh)
Cn1cccc1CC(=O)N/N=C/c1cccc2ccccc12	GLD-1 TGE inh 36, BCLXL inh 46
COC(=O)CCC(=O)OC1(C)C(=O)C2=CN(C3CC3)C(c3ccc(OC)cc3)=CC2=C(Br)C1=O (stereo unspecified)	none
CCCCc1cn([C@@H](CCCCN)C(=O)N2CCNCC2)nn1	MEX-5 binding -29, BCLXL inh 39
NCCCC[C@@H](C(=O)N1CCNCC1)n1cc(CN)nn1	none (no result: MEX-5 binding)
Cc1cc[n+](-c2[nH]c(=O)sc2/C=N/N=C(\[O-])c2ccncc2)cc1	BCLXL inh 38, MCL1-BIM inh 49
CCN1C(=O)[C@H]2[C@@H](c3ccc(C(F)(F)F)cc3)N[C@]3(CCCN(Cc4ccccc4)C3=O)[C@H]2C1=O	none (no result: MEX-5 binding, GLD-1 TGE inh, BCLXL inh, MCL1-BIM inh)
COc1ccc(NC(=O)COC(=O)C2CCCN2C(=O)OC(C)(C)C)cc1Cl (stereo unspecified)	none (no result: MEX-5 binding, GLD-1 TGE inh, BCLXL inh, MCL1-BIM inh)
COc1ccc(NC(=O)c2ccc(NC(=O)c3nc4nccc(C)n4n3)cc2)cc1	none (no result: MEX-5 binding, BCLXL inh, MCL1-BIM inh)
Cc1cccc(N=C2NC(=O)/C(=C3/C(=O)N(C)c4ccccc43)S2)c1C	BCLXL inh 50
Cc1ccc(NS(=O)(=O)c2cc(NC(=O)C(C)Oc3ccccc3)ccc2C)c(C)c1 (stereo unspecified)	none
COc1cccc(OC(=O)c2ccccc2)c1OC(=O)c1ccccc1	none (no result: MEX-5 binding, GLD-1 TGE inh, BCLXL inh, MCL1-BIM inh)
N=c1c(C(=O)NC2CCCCC2)cc2c(=O)n3ccccc3nc2n1CCc1ccccc1	MEX-5 binding -26
CCC(C)N1CCC(Oc2ccc(C(=O)NCc3ccccn3)cc2)CC1 (stereo unspecified)	none
N#C/C(=C/c1ccco1)c1nc2ccccc2s1	BCLXL inh 32.7
O=C(NCc1ccc(OC(F)(F)F)cc1)c1cccc2c1C(=O)c1ccc(N3CCCC3)cc1S2(=O)=O	none (no result: MEX-5 binding, BCLXL inh, MCL1-BIM inh)
O=C(COC(=O)c1cnccn1)Nc1ncc(Cl)cc1Cl	BCLXL inh 34
COc1cc(F)ccc1-c1cc(C(=O)Nc2ccc(NC(C)=O)cc2)[nH]n1	none (no result: MEX-5 binding, GLD-1 TGE inh, BCLXL inh, MCL1-BIM inh)
CCOc1ccc(N2C(=O)S/C(=C\c3cccn3C)C2=O)cc1	MEX-5 binding -30
Cc1cn([C@H]2C[C@H](O)[C@@H](CNC(=O)CNC(=O)CN)O2)c(=O)[nH]c1=O	none (no result: MEX-5 binding, GLD-1 TGE inh, BCLXL inh, MCL1-BIM inh)
CCOc1ccc(-c2nn(-c3ccccc3)cc2/C=C2\SC(=S)N(C3CCS(=O)(=O)C3)C2=O)cc1 (stereo unspecified)	MEX-5 binding -31
Cc1cccn2c(=O)c3cc(C(=O)NC(C)C)c(=N)n(Cc4ccncc4)c3nc12	none
N#CC(c1nc2ccccc2nc1N1CCOCC1)S(=O)(=O)c1ccccc1 (stereo unspecified)	none (no result: MEX-5 binding)
